The full data set covers some 8,800 targets. This sample favours those with a hit. About 0.5% of all pairs of compound and target were hits.

UniProt Q9UBU8, sequence (Q9UBU8 whole entry, looked up): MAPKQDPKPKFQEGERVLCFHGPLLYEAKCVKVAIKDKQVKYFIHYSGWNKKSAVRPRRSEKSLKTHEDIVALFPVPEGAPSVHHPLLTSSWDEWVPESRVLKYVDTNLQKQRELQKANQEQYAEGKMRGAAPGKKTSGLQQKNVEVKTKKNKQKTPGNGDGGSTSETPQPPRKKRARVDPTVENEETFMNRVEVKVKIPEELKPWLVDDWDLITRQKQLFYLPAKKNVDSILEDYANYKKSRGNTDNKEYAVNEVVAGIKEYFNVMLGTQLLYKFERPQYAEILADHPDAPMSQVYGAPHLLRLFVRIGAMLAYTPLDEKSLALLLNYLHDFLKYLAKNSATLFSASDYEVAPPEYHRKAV
UniProt Q7Z3D4, sequence (Q7Z3D4 whole entry, looked up): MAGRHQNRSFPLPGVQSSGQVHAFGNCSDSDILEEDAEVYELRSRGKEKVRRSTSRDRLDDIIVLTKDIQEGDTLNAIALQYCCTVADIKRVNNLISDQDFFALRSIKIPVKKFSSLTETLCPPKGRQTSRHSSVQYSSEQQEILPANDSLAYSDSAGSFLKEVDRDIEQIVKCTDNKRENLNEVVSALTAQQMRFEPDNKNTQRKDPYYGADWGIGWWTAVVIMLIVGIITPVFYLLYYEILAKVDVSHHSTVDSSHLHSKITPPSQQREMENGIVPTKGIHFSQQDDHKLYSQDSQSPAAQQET
UniProt Q9NVC6, sequence (Q9NVC6 whole entry, looked up): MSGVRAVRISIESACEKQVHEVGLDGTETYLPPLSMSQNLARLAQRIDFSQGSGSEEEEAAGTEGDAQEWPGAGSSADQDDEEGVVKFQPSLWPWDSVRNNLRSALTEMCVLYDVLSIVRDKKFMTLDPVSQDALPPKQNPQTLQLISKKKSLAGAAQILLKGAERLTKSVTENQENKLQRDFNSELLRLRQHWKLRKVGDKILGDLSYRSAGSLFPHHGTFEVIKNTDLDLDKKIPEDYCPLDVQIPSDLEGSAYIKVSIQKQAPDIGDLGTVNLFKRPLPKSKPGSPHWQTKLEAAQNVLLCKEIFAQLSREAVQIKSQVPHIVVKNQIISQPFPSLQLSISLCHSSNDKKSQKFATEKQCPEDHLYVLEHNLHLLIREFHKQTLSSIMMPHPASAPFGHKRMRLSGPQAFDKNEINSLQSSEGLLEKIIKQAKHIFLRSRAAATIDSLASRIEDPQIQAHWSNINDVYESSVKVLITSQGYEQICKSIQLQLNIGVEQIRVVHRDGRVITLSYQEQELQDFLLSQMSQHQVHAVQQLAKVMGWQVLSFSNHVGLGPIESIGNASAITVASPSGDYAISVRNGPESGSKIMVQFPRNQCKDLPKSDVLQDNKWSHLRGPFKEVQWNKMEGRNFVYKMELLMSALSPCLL
UniProt Q9H9A6, sequence (Q9H9A6 whole entry, looked up): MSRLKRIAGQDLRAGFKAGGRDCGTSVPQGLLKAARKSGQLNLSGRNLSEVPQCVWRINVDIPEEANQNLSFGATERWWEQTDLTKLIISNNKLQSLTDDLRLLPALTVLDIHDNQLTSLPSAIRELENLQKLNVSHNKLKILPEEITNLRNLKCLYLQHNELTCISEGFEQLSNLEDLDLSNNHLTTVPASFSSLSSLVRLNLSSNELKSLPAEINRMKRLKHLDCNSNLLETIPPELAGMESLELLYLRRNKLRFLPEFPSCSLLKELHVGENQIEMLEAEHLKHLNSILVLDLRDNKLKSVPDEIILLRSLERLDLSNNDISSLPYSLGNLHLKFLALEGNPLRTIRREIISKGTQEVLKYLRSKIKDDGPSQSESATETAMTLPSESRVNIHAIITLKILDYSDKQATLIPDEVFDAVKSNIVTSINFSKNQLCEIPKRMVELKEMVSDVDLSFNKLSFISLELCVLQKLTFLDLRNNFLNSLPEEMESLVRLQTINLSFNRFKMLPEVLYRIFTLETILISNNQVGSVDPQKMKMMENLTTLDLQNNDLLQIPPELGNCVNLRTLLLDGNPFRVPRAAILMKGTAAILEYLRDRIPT
UniProt P48059, sequence (P48059 whole entry, looked up): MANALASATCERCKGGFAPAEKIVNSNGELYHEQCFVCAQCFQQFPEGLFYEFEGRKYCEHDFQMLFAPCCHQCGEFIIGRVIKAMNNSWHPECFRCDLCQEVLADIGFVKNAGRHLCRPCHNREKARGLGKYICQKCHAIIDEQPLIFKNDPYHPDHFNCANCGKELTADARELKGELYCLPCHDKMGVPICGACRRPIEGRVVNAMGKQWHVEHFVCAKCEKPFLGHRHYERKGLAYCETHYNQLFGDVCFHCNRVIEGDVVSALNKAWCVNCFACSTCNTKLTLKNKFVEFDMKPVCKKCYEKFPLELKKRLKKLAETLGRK
UniProt O00629, sequence (O00629 whole entry, looked up): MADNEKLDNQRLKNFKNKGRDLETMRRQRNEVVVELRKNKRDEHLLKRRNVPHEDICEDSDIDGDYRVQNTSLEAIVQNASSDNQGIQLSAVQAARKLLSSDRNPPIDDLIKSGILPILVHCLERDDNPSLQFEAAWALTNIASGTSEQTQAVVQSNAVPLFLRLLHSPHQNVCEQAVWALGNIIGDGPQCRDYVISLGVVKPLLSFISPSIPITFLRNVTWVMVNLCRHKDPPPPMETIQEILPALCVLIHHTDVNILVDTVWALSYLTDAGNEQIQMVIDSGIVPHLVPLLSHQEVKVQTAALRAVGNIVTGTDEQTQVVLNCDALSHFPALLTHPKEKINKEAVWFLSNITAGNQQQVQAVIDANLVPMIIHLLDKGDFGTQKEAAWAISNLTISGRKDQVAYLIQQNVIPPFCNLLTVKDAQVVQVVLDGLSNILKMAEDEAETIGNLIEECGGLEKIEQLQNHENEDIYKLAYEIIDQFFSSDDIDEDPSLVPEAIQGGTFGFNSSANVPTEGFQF
UniProt Q9BTE3, sequence (Q9BTE3 whole entry, looked up): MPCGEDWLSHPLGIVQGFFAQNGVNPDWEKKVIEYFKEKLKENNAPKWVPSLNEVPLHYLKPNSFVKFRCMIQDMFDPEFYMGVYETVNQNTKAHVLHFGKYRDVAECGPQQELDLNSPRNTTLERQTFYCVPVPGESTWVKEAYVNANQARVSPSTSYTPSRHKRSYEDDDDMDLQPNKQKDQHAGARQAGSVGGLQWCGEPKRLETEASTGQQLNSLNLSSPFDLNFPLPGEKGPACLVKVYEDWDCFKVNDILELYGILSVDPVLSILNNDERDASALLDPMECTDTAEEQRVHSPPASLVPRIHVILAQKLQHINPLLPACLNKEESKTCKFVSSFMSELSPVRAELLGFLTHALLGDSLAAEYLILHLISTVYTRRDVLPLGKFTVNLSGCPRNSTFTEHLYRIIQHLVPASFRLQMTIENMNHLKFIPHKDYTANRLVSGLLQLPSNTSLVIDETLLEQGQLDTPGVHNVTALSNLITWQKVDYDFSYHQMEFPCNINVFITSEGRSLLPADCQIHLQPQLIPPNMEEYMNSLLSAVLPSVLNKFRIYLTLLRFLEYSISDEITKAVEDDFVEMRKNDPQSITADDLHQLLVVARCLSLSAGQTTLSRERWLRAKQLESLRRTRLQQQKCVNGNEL
UniProt Q9BQ69, sequence (Q9BQ69 whole entry, looked up): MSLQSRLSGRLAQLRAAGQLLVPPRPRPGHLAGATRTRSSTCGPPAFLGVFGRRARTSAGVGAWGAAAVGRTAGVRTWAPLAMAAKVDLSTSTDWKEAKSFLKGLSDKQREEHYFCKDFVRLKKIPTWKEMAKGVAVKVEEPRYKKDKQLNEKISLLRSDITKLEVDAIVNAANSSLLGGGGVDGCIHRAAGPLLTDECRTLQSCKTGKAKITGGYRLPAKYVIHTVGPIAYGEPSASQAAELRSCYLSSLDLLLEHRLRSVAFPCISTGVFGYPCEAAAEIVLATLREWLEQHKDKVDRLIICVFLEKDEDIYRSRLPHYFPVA
UniProt Q9H8H3, sequence (Q9H8H3 whole entry, looked up): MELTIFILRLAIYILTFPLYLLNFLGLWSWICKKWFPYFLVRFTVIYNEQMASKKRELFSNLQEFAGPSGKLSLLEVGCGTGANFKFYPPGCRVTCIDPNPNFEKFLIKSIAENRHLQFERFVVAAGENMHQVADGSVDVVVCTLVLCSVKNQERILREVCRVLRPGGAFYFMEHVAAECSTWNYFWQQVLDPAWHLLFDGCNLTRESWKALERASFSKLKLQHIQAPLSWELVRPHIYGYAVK
UniProt Q9UBB5, sequence (Q9UBB5 whole entry, looked up): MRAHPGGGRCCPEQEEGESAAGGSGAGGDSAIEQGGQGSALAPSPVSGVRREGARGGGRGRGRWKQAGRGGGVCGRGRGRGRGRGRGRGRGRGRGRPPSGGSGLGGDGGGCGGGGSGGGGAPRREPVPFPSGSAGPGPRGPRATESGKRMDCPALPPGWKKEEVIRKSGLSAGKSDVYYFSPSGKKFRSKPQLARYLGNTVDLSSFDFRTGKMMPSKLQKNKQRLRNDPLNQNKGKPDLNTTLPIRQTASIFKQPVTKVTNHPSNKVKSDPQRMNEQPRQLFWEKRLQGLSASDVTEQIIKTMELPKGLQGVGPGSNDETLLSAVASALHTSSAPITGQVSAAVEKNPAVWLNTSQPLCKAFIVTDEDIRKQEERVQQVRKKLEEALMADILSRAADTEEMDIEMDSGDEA
UniProt Q16644, sequence (Q16644 whole entry, looked up): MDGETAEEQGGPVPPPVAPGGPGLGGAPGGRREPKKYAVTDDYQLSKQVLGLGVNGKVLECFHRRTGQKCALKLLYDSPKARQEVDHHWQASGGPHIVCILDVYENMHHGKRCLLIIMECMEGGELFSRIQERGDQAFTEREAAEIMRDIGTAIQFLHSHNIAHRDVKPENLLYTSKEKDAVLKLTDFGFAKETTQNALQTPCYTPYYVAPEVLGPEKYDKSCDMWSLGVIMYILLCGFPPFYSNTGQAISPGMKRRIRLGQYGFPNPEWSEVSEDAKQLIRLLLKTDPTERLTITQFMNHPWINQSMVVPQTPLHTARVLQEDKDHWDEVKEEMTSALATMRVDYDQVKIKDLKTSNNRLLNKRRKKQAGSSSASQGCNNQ
UniProt O95777, sequence (O95777 whole entry, looked up): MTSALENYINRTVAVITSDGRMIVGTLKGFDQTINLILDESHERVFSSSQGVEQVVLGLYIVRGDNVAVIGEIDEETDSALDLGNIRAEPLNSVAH

Compound in this assay: C[C@H](Nc1ncnc2nc[nH]c12)c1cc2cccc(Cl)c2c(=O)n1-c1ccccc1 [duvelisib]
As to the kind of experiment: log2 fold change, soluble protein after heating vs DMSO (PISA); higher = thermal stabilisation; K562 lysate, 10 uM; active = over 0.2 and 3.5 SD of the protein, either way, in both replicates (recomputed). In outline: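 Values give the log-two fold change in thermal stability against solvent controls, from duplicates. Crude K562 extract at 1 mg/mL protein, made by dounce homogenisation in PBS pH 7.4 with 1 mM MgCl2, was treated with 10 μM compound for 30 min. After 3 min heating across 48°C-58°C, aliquots were pooled, adjusted to 0.5% NP-40 at 4°C and centrifuged at 21,000xg for 90 min. The supernatant was measured by TMTpro 16plex LC-MS/MS with channel sums equalised.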
As for LARS2 (UniProt Q15031), the log2 fold change is -0.039 (inactive).

On to LYSMD3 (UniProt Q7Z3D4), for which the log2 fold change was 0.066 (inactive). For MARK3 (UniProt P27448) the value was 0.011 (inactive); for MAP2K2 (UniProt P36507), 0.012 (inactive); for MAD2L1BP isoform 3 (UniProt Q15013), 0.048 (inactive). For MOCS1 isoform 8 (UniProt Q9NZB8) the value was 0 (inactive); for LRRC40 (UniProt Q9H9A6), -0.025 (inactive); for MPZL1 (UniProt O95297), 0.001 (inactive). For MON2 isoform 5 (UniProt Q7Z3U7) the value was 0.003 (inactive). LLGL1 (UniProt Q15334): the log2 fold change is 0.096 (inactive).

For MRPL10 isoform 2 (UniProt Q7Z7H8), the log2 fold change was 0.034 (inactive). For LIMS1 isoform 3 (UniProt P48059) the value was -0.023 (inactive); for MED12 isoform 2 (UniProt Q93074), 0 (inactive); for METTL7A (UniProt Q9H8H3), 0.021 (inactive). Regarding MED17 (UniProt Q9NVC6), the log2 fold change is -0.005 (inactive).

For LSM8 (UniProt O95777), the log2 fold change was 0.002 (inactive).

On to MFF isoform 2 (UniProt Q9GZY8), for which the log2 fold change was 0.022 (inactive). For LARS (UniProt Q9P2J5) the value was -0.013 (inactive); for MAPK9 (UniProt P45984), 0.006 (inactive); for MED13L (UniProt Q71F56), -0.083 (inactive).

For MACROD1 (UniProt Q9BQ69), the log2 fold change is 0.04 (inactive). For MRPL46 (UniProt Q9H2W6) the value was 0.033 (inactive); for MGST1 (UniProt P10620), 0.013 (inactive). As for MGAT5 (UniProt Q09328), the log2 fold change was 0.018 (inactive). For MAT2B (UniProt Q9NZL9) the value was -0.031 (inactive); for MCMBP (UniProt Q9BTE3), 0.002 (inactive). For MICB, A0A140T979 the value was 0.052 (inactive); for LSS (UniProt P48449), 0.008 (inactive). On to MORF4L1 isoform 2 (UniProt Q9UBU8), for which the log2 fold change is 0.021 (inactive). Consider MAPKAPK3 (UniProt Q16644), for which the log2 fold change is -0.038 (inactive). Consider KPNA4 (UniProt O00629), for which the log2 fold change was 0.012 (inactive). As to LIG3 (UniProt P49916), the log2 fold change is 0.01 (inactive). For MAP4 (UniProt E7EVA0) the value was 0.012 (inactive); for MLST8 (UniProt Q9BVC4), -0.028 (inactive). For LSG1 (UniProt Q9H089) the value was -0.075 (inactive); for MPP1 (UniProt Q00013), 0.012 (inactive); for LRWD1 (UniProt Q9UFC0), 0 (inactive). With MBD2 (UniProt Q9UBB5), the log2 fold change is 0.02 (inactive). Take MCU (UniProt Q8NE86): the log2 fold change is 0.037 (inactive).

For the origin of these results see the supplement of paper PMC10849652.
